Experimental data as given in PubChem BioAssay AID449728 (The Scripps Research Institute Molecular Screening Center, 2010).
Where “and” joins values, the source holds several entries; their conditions need not be identical. Identical values can stand only once. The campaign covered roughly 330,000 compounds. About 900 (0.27%) were called active.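 The calls were made as follows: active = inhibition above the campaign's mean inhibition across all tested compounds plus 3 SD (cut at about 9.9% in these data); inactive = the rest.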 What follows is part of a selection rich in actives, with near analogues and random picks from the rest. Some compounds were tested as several samples or in several runs, with calls that do not always agree.

assay: bacterial viability reduction in E. coli – absorbance, OD600, counter-screen for AddAB inhibitor project, primary screen (AID 449728);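 also: uninfected addAB+ strain grown without phage in ampicillin broth; 0% = DMSO wells and 100% = ciprofloxacin 0.95 µg/ml wells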; settings: E. coli V3065 growth, 18 h, at 11.9 µM, stronger effect = higher value

Row | Compound | inhibition
1 | O=C(COC(=O)c1cc(S(=O)(=O)N2CCCCC2)ccc1Cl)NCc1ccco1 | -0.84% (inactive)
2 | CCCc1nc(SCC(=O)N2CCCC2)c2c(=O)n(C)c(=O)n(C)c2n1 | 0.51% (inactive)
3 | COc1cc(Cl)c(C)cc1NC(=O)COC(=O)c1cc(SC)ccc1Cl | -0.93% (inactive)
4 | COc1cccc(OC)c1C(=O)NC(=S)NCc1ccco1 | 1.37% (inactive)
5 | Oc1cccc(/C=N/Nc2ccc(Cl)nn2)c1O | 19.4% (active)
6 | COc1ccc(CCNC(=O)/C(C#N)=C2\N=C(NC(=O)c3cccs3)c3ccccc32)cc1 | -0.34% (inactive)
7 | Oc1c(Br)cccc1/C=N/Nc1c(F)c(F)c(F)c(F)c1F | 0.5% (inactive)
8 | CN1C(=O)c2ccc(C(=O)Nc3ccc(Br)cn3)cc2C1=O | -2.73% (inactive)
9 | Cc1ccc(NC(=O)C(C)OC(=O)Cc2c[nH]c3ccccc23)cc1S(=O)(=O)N1CCOCC1 (stereo unspecified) | -2.87% (inactive)
10 | CC1CCCC(NC(=O)c2cc(S(=O)(=O)N3CCCCC3)ccc2Cl)C1C (stereo unspecified) | -1.24% (inactive)
11 | Cc1cc(=O)oc2cc(OCC(=O)N3CCN(c4ccc(F)cc4)CC3)c(Cl)cc12 | 1.94% (inactive)
12 | Cc1occc1C(=O)NC1CCCN(Cc2ccc(CC(C)C)cc2)C1 (stereo unspecified) | -0.68% (inactive)
13 | CCCCNC(=O)c1cn(CC)c2cc(N3CCN(C(=O)c4ccco4)CC3)c(F)cc2c1=O | 5.88% (inactive)
14 | CC(=O)Oc1ccccc1C(=O)Nc1ncc([N+](=O)[O-])s1 | 11.2% (active)
15 | C/C(=C/C(=O)N1CCN(C)CC1)C(=O)O | 0.17% (inactive)
16 | CCn1cc(C(=O)NCCC(=O)NCCO)c(=O)c2cc3c(cc21)OCO3 | 1.2% (inactive)
17 | CC(C)(C)N(Cc1ccccc1)C(=O)c1ccncc1 | -2.63% (inactive)
18 | O=C(Cn1cc(C(=O)c2cccs2)c2ccccc21)NCc1cccs1 | 0.18% (inactive)
19 | CC(=O)c1c(C)n([O-])c2ccccc2[n+]1=O | 30.7% (active)
20 | CCCn1nc(Oc2nc(NC(C)C)nc(N(C)C)n2)ccc1=O | -1.48% (inactive)
21 | O=C(Nc1ccc(Br)cn1)c1ccc([N+](=O)[O-])o1 | 32.3% (active)
22 | CC(NS(=O)(=O)c1ccc(Cl)cc1)C(=O)Nc1ccc2c(c1)OCCO2 (stereo unspecified) | -2.14% (inactive)
23 | C=C1c2c(Cl)ccc(O)c2C(O)=C2C(=O)[C@]3(O)C(O)=C(C(N)=O)C(=O)[C@@H](N(C)C)[C@@H]3[C@@H](O)C12 (stereo partly specified) | 103% (active)

Row | Compound | inhibition
24 | CC(C)(C)N(Cc1ccccc1)C(=O)COC(=O)CCc1c[nH]c2ccccc12 | -1.13% (inactive)
25 | CCn1cc(S(=O)(=O)c2cccc(C)c2)c(=O)c2cc(F)c(N3CCN(C)CC3)cc21 | -4.05% (inactive)
26 | O=C(Nc1ccc2nc3n(c(=O)c2c1)CCCC3)c1ccc(Cl)nc1 | -2.17% (inactive)
27 | Cc1cc(C(=O)N/N=C/c2ccccn2)c2ccccc2n1 | -0.17% (inactive)
28 | CCn1cc(C(=O)NCCO)c(=O)c2cc(F)c(N3CCN(C)CC3)cc21 | 97.8% (active)
29 | CN1CCN(C(c2cc3cc4c(cc3[nH]c2=O)OCCO4)c2nnnn2C2CCCC2)CC1 (stereo unspecified) | 0.75% (inactive)
30 | COc1ccc(NC(=O)CCn2ccnc2)c(OC)c1 | -1.17% (inactive)
31 | Cc1cc2c(cc1C)[n+](C)cn2CC(O)COCC1CC=CCC1 (stereo unspecified) | -1.13% (inactive)
32 | C=CCNC(=O)c1csc(-c2ccccc2)n1 | -0.67% (inactive)
33 | CCCS(=O)(=O)Nc1ccc(-c2cn3c(n2)SCC3)cc1 | 2.36% (inactive)
34 | CC1CC1C(=O)OCC(=O)c1c(N)n(C)c(=O)n(C)c1=O (stereo unspecified) | -1.26% (inactive)
35 | CC(=O)Nc1ccc(S(=O)(=O)N(CCc2ccccc2)CC(=O)N/N=C/c2ccc(C(=O)O)cc2)cc1 | 2.71% (inactive)
36 | CS(=O)(=O)N(CC(=O)Nc1ccc(Cl)c(Cl)c1)C1CCCCC1 | 0.42% (inactive)
37 | COc1ccc(OC)c(CCNC(=O)c2nn(C)c3c2CS(=O)(=O)c2ccccc2-3)c1 | 0.84% (inactive)
38 | O=C(Nc1cccc2c1N(C(=O)c1ccco1)CCC2)c1ccco1 | 0.81% (inactive)
39 | O=C(O)CCCC(=O)Nc1ccc(Oc2cccc(C(F)(F)F)c2)nc1 | 1.79% (inactive)
40 | C[N+]1(CCNC(=O)/C=N/O)CCCCC1 | -1.11% (inactive)
41 | Cc1nnc(N/N=C/C2CC=CCC2)[nH]c1=O (stereo unspecified) | -0.18% (inactive)
42 | CCOc1ccccc1NC(=O)C12CC3CC(C1)CC(c1ccc(C)cc1)(C3)C2 | 26.6% (active)
43 | CCOC(=O)c1c(CC(C)C)csc1/N=C/C1=C(O)CCCC1=O | -1.62% (inactive)
44 | CCOC(=O)N1CCN(Cc2nc3cc(NC(=O)CC)ccc3n2CC)CC1 | -0.18% (inactive)
45 | C=CC1=C(C(=O)O)N2C(=O)[C@@H](NC(=O)/C(=N\OCC(=O)O)c3csc(N)n3)[C@H]2SC1 | 97.5% (active)
46 | CN1CCN(c2cc3c(cc2F)c(=O)c(C(=O)O)cn3CCF)CC1 | 100% (active)

Row | Compound | inhibition
47 | COC(=O)c1ccc(COC(=O)CNC(=O)c2cccc(OC)c2)o1 | -0.35% (inactive)
48 | O=C(Oc1ccc([N+](=O)[O-])cc1)c1ccc2ccccc2n1 | 0.89% (inactive)
49 | O=C1CN(C(=O)COC(=O)c2cnc(Cl)c(Cl)c2)c2ccccc2N1 | 1.7% (inactive)
50 | O=C(Nc1cccc(O)c1)c1ccc(C(=O)c2ccccc2)o1 | 0.43% (inactive)
51 | CCC1C(=O)NCCN1C(=O)c1ccc2nc(Cc3ccc(OC)cc3)oc2c1 (stereo unspecified) | -0.08% (inactive)
52 | Nc1nonc1-n1nnc(C(=O)N/N=C/c2ccccc2O)c1CN1CCCC1 | -0.26% (inactive)
53 | CCCC(=O)OCC(=O)Nc1cc(Cl)ccc1[N+](=O)[O-] | 0.59% (inactive)
54 | COc1ccc(/C=C/C(=O)c2cc(Br)ccc(=O)c2O)cc1 | 10.9% (active)
55 | O=C(COC(=O)c1c(Cl)cccc1Cl)Nc1cccc(S(=O)(=O)NC2=NCCCCC2)c1 | -2.98% (inactive)
56 | CC[C@H]1OC(=O)[C@H](C)[C@@H](O[C@H]2C[C@@](C)(OC)[C@@H](O)[C@H](C)O2)[C@H](C)[C@@H](O[C@@H]2O[C@H](C)C[C@H](N(C)C)[C@H]2O)[C@](C)(O)C[C@@H](C)[C@@H]2N[C@@H](COCCOC)O[C@H]([C@H]2C)[C@]1(C)O | 39.7% (active)
57 | CC(=O)Nc1ccc(NC(=O)COc2ccc(S(=O)(=O)NC(C)c3ccccc3)cc2)cc1 (stereo unspecified) | 2.38% (inactive)
58 | CC(=O)NN1C(=O)c2ccccc2NC1c1ccccc1 (stereo unspecified) | 0.86% (inactive)
59 | CCCCCOc1ccc(CSC2=NCCN2)cc1[N+](=O)[O-] | 0.17% (inactive)
60 | COCCNS(=O)(=O)c1cc(Br)ccc1OC | -1.08% (inactive)
61 | COc1cccc(/C=N/Nc2ncc(C(F)(F)F)cc2Cl)c1O | 15.6% (active)
62 | C#CCSc1nnc(-c2sc3ccccc3c2Cl)o1 | 2.18% (inactive)
63 | COc1ccc(C(=O)c2oc3ccc(Br)cc3c2NC(C)=O)cc1 | 98.8% (active)
64 | O=C(NCc1ccccn1)Nc1ccc(Cl)cc1 | -3.41% (inactive)
65 | CONC(=O)c1cc(OCC(F)(F)F)ccc1OCC(F)(F)F | -0.41% (inactive)
66 | COCCCNC(=O)C1CCC(CNS(=O)(=O)c2ccc(OC)cc2)CC1 (stereo unspecified) | -1.01% (inactive)
67 | O=C(CNCCO)NC12CC3CC(CC(C3)C1)C2 | -2.56% (inactive)
68 | C=CCN(Cc1nc(-c2cc(OC)c3c(c2)OCO3)oc1C)C1CCS(=O)(=O)C1 (stereo unspecified) | -0.09% (inactive)
69 | COc1ccc(C)cc1NC(=O)c1[nH]c(C)c(C(C)=O)c1C | -0.41% (inactive)

Row | Compound | inhibition
70 | Cc1[nH]nc(SCC(=O)NCC(C)C)c1[N+](=O)[O-] | -0.08% (inactive)
71 | C=CCNC(=O)c1cc(-c2ccccc2O)on1 | 85.1% (active)
72 | COC(=O)N/N=C/c1ccc(-c2ccc(Cl)c(Cl)c2)o1 | 0.17% (inactive)
73 | Cc1ccccc1NC(=O)NC1(C(=O)N2CCCC2)CCCCC1 | -1.26% (inactive)
74 | COc1ccc2oc(=N)c(C(=O)Nc3ccc(Br)cc3)cc2c1 | -1.46% (inactive)
75 | CCOc1cccc(/C=N/NC(=S)NCCN2CCOCC2)c1O | 0.34% (inactive)
76 | O=C1c2ccccc2C2=Nc3ccccc3SC(c3ccccc3F)C12 (stereo unspecified) | 19.9% (active)
77 | Cn1ccc(=Nc2ccc(NC(=O)c3ccc(N=c4ccn(C)c5ccc([N+](=O)[O-])cc45)cc3)cc2)cc1 | 103% (active)
78 | CCCc1nnc(SCC(=O)Nc2ccc(C(=O)OCC)cc2)o1 | -1.1% (inactive)
79 | CCn1c(=O)c([N+](=O)[O-])c(NCc2ccc3c(c2)OCO3)c2ccccc21 | 0.41% (inactive)
80 | CO/N=C(\C(=O)N[C@@H]1C(=O)N2C(C(=O)O)=C(COC(C)=O)CS[C@H]12)c1csc(N)n1 (stereo in doubt) | 98.5% (active) and 97.8% (active) and -0.69% (inactive)
81 | C/[N+]([O-])=C\c1ccc([N+](=O)[O-])o1 | 15.4% (active)
82 | CCn1c(=O)cc(SCC(=O)NCc2ccc3c(c2)OCO3)c2ccccc21 | -0.5% (inactive)
83 | CCCCC(=O)Nc1nnc(S(=O)(=O)N(C)Cc2ccco2)s1 | 1.69% (inactive)
84 | Oc1ccc(Br)cc1/C=N/Nc1ccccn1 | 9.57% (inactive)
85 | CCOC(=O)c1nnn2c1nc(N1CCN(c3ccccc3)CC1)c1ccccc12 | 1.28% (inactive)
86 | COc1cc(NC(=S)NCc2ccco2)c(OC)cc1Cl | -0.7% (inactive)
87 | O=C(NC(=S)Nc1ncccn1)c1ccccc1Br | 0.5% (inactive)
88 | COC(=O)C1=C(C)N(C)C(=O)NC1c1ccc([N+](=O)[O-])o1 (stereo unspecified) | 0.52% (inactive)
89 | CNC(=O)CN1C(=O)NC(c2ccccc2)(c2ccccc2)C1=O | 1.95% (inactive)
90 | O=S(=O)(Nc1ccc(-n2cnnn2)cc1)c1ccc(Cl)cc1 | 1.06% (inactive)
91 | O=C(Cc1c(F)cccc1Cl)Nc1ncc([N+](=O)[O-])s1 | 7.15% (inactive)
